Dicer processing: inhibitors of Dicer pre-microRNA processing, primary screen, biochemical, cat-ELCCA, chemiluminescence; Endoribonuclease Dicer (Homo sapiens), Q9UPY3; cat-ELCCA pre-miR-21 Dicer processing; active compounds read high; z-score at 25 µM; hit rate 6% among 47,000; AID 1347074, 2019; in the data active = z-score above about 3, passing the limit was not always enough;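 also: plate controls were vehicle for no effect and no enzyme for full effect; higher signal means more uncleaved substrate so more Dicer inhibition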
Target sequence (Q9UPY3 whole entry, looked up): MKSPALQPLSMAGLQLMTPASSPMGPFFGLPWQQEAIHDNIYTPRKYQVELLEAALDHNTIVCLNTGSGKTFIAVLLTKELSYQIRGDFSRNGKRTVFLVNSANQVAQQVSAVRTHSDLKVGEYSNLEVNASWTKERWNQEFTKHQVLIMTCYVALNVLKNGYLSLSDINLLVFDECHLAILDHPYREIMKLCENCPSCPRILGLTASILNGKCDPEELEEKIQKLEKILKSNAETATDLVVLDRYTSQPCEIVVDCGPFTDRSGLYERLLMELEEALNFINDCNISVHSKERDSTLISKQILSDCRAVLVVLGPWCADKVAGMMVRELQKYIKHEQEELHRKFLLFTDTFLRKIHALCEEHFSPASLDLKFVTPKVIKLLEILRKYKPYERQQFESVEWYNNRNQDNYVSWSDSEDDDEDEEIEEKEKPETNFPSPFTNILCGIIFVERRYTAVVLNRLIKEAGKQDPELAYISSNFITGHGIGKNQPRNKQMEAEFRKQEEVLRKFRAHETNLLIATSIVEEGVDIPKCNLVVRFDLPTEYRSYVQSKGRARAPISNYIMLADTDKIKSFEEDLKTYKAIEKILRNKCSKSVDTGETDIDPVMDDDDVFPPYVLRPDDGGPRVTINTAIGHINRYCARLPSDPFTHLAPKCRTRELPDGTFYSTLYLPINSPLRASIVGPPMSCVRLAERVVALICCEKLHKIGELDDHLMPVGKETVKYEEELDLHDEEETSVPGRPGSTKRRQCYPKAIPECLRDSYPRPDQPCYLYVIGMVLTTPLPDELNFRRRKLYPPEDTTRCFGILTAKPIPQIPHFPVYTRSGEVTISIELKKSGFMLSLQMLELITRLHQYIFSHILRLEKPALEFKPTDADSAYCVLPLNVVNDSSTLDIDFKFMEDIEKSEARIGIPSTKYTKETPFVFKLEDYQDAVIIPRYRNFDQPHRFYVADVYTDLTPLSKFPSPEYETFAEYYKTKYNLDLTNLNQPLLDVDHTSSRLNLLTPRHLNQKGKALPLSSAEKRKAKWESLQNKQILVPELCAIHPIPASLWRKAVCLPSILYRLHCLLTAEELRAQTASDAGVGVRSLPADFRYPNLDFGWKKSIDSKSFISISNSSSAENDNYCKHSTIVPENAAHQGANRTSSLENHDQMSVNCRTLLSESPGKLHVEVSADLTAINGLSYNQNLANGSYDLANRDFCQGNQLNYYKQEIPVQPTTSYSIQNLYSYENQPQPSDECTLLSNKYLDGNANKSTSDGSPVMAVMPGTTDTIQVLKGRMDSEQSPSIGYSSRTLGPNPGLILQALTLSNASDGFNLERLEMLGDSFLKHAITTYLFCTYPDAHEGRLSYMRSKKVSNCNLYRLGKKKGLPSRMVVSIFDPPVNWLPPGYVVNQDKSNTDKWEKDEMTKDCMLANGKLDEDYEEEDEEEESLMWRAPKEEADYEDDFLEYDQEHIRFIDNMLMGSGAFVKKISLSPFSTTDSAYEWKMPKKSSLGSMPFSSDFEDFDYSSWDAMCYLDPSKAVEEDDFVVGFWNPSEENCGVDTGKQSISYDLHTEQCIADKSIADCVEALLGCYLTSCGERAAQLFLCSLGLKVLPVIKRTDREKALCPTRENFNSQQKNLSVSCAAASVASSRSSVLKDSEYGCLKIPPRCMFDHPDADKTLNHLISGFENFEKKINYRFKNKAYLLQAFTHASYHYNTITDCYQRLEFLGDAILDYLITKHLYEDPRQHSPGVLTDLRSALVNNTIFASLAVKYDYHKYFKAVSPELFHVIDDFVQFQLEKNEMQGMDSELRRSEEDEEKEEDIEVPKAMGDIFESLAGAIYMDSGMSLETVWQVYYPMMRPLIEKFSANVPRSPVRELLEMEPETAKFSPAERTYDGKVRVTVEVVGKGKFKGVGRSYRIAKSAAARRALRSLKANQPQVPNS
Numbers without * were called inactive. Many of the other results were omitted from the sample, so hits are more common in it than they were.

SMILES | Dicer processing
CC1CCC2C(=O)N(c3cccc(O)c3)C(=O)C2C1 (stereo unspecified) | 1.08
CN(NC1OC(=O)c2ccccc21)c1ccccc1[N+](=O)[O-] (stereo unspecified) | 3.21*
CC(=O)Nc1ccc(S(=O)(=O)Nc2ccccc2N2CCOCC2)cc1Cl | 2.23
Cn1[nH]c(=O)c2c(C(F)(F)F)ccnc21 | -0.97
CC1(C)CC(=O)C2=C(C1)NC1=C(C(=O)CC(C)(C)C1)C2c1ccc(Cl)c(Cl)c1 | -0.56
COc1ccc(C2N=C(N)Nc3nc4ccccc4n32)cc1 (stereo unspecified) | -0.05
CCc1ccc(S(=O)(=O)Nc2ccc3oc4c(c3c2)CCCC4)cc1 | 2.13
O=C(NCCCn1ccnc1)C1CC(c2cccc(Br)c2)=NO1 (stereo unspecified) | 3.49*
O=C(NCCc1ccccc1)c1cnn2c1NC(c1ccc(Br)cc1)CC2C(F)(F)F (stereo unspecified) | -0.32
CSc1ccc(C2c3c(oc4ccccc4c3=O)C(=O)N2c2nncs2)cc1 (stereo unspecified) | 1.4
Nc1ccc(-c2nnc(Nc3ccccc3C(F)(F)F)s2)cc1 | 3.6*
CC1=C(C(=O)OC(C)C)C(c2cccc(OCc3ccccc3)c2)n2ncnc2N1 (stereo unspecified) | 0.32
c1ccc2c(c1)NC(c1ccc3nsnc3c1)c1cccn1-2 (stereo unspecified) | 0.96
O=C1C=C(NC2Cc3ccccc3C2)CC(c2cccc(Cl)c2)C1 (stereo unspecified) | -0.95
CC(C)CC(NC(=O)Cc1ccsc1)C(=O)NNC(=O)c1ccccc1Cl (stereo unspecified) | -0.88
O=C1CC(N2CCN(c3ccccc3)CC2)C=C1Nc1ccccc1 (stereo unspecified) | 3.99*
CCOc1ccccc1Nc1n[nH]c(=S)s1 | -0.17
COc1cc(C2Oc3ccccc3C3CC(c4ccccc4)=NN32)ccc1OC(C)=O (stereo unspecified) | 4.45*
COc1c(Cl)cc([N+](=O)[O-])c(OC)c1C(=O)O | -0.66
Cc1cc(=O)[nH]c(NCc2ccccc2)n1 | -0.6
Nc1cccc(-c2csc(N)n2)c1 | -1.28
CC1=CC(C)(C)N2C(=O)C(=O)c3cc(OC(=O)CCC4CCCCC4)cc1c32 | 1.87
Cc1ccc2nc(-c3sc4ccccc4c3Cl)oc(=O)c2c1 | -0.68
CCC(C)OC(=O)C(C)Oc1ccc2c(=O)c(Oc3cccc(C)c3)coc2c1 (stereo unspecified) | -1.06
O=c1nc(Nc2ccccc2)c2ccccc2[nH]1 | 1.55
SMILES | Dicer processing
Cc1c(Cl)cccc1NC(=S)NNC(=O)CC#N | 0.63
CC(=O)NC(Nc1ccccc1C)(C(F)(F)F)C(F)(F)F | -0.14
COc1ccc(C2Oc3ccccc3C3CC(c4cccnc4)=NN32)cc1 (stereo unspecified) | 1.87
CSc1ccccc1NC1=NS(=O)(=O)c2ccccc21 | -0.02
CC1=C(C(=O)OCC2CCCO2)C(c2coc3ccc(Cl)cc3c2=O)C2=C(CCCC2=O)N1 (stereo unspecified) | 2.06
CC(C)(C)C(=O)NC(=O)Nc1cc(C(F)(F)F)cc(C(F)(F)F)c1 | 1.81
COC(=O)CSC1=C(C#N)C(c2ccccc2Cl)C(C(=O)OC)C(=O)N1 (stereo unspecified) | 0.84
CCOC(=O)CSc1nnc(-c2sc3nc(C)cc(C)c3c2N)n1C | -0.55
COc1cccc2c1OC(c1ccccc1)N1N=C(c3ccccc3O)CC21 (stereo unspecified) | 1.53
O=c1c2c(-c3ccc([N+](=O)[O-])cc3)onc2n(-c2ccccc2)c(=O)n1-c1ccccc1 | 0.51
COc1ccccc1C1CCN(c2ccc(C(F)(F)F)cc2[N+](=O)[O-])CC1 | 0.04
Brc1ccc(CSc2nc3ccccc3o2)cc1 | 0.17
CN(NC1OC(=O)c2ccccc21)c1ncc(Cl)cc1C(F)(F)F (stereo unspecified) | 0.04
O=C(c1ccc(Cl)c(Cl)c1)c1nn2c(nc(=O)c3ccccc32)s1 | -3.6
Cc1[nH]c2ccccc2c1C1(O)C(=O)N(CCCc2ccccc2)c2ccccc21 (stereo unspecified) | 1.88
CC(C)n1c(NCc2ccccc2O)nc2ccccc21 | 0.13
CCOC(=O)C1=NN(c2ccc(C)cc2)/C(=C/C2=NCCc3cc(OC)c(OC)cc32)S1 | 4.4*
Cc1ccc(Cn2nnc(-c3cc(Cl)cc(Cl)c3)n2)cc1 | 2.01
CSc1cccc(NC(=O)CN(c2ccccc2)S(=O)(=O)N(C)C)c1 | -1.68
CN(C)/C=N/c1nnc(Sc2ccc([N+](=O)[O-])cn2)s1 | -0.79
O=C(CS(=O)(=O)c1ccc(Cl)cc1)c1ccccc1 | 2.46
CCOC(=O)C(=CNc1cccc(Cl)c1Cl)C(=O)OCC | -1.66
COc1ccc(-c2csc(Nc3ncccn3)n2)cc1OC | 0.07
CCCC(=O)NNc1ncc(C(=O)OCC)c(C(F)(F)F)n1 | 2.68
Cc1ccc(C)c(Nc2nc(-c3cccnc3)cs2)c1 | 3.3*
SMILES | Dicer processing
COc1ccc(C2Nc3c(C)cccc3-c3cc(C)nn32)cc1OC (stereo unspecified) | -0.04
O=c1ccc(-c2nc3ccccc3[nH]2)n[nH]1 | 2.35
CS(=O)(=O)Nc1ccccc1Oc1ccc(Cl)cc1Cl | 0.71
Nc1ncnc(SCc2ccc(Cl)cc2)n1 | -1.68
S=C(NCCc1ccccc1)Nc1cccc(Cl)c1Cl | 0.28
Cc1ccccc1-c1n[nH]c(=S)o1 | -1.2
COc1cc(CSc2nnnn2-c2ccc(C)cc2C)cc(OC)c1OC | 0.13
COc1ccc(/C=N/NS(=O)(=O)c2ccc(Cl)cc2)cc1OC | 3.54*
CCc1ccc(C2C3=C(Nc4c2c(=O)[nH]c(=O)n4CCOC)c2ccccc2C3=O)cc1 (stereo unspecified) | -1.32
Nc1nc(SCC(=O)NCCN2CCOCC2)nc2sc3c(c12)CCCC3 | 0.61
O=C(c1cnc2cc(-c3ccccc3)nn2c1)c1cc(Br)ccc1O | 3.26*
OC(c1ccccc1)C(CN1CCCCC1)CN1CCCCC1 (stereo unspecified) | -0.53
COC(=O)C(C)N(C#N)c1nc(C)cc(C)n1 (stereo unspecified) | 5.96*
COc1ccc(C2Nc3c(C)cccc3-c3cc(C)nn32)cc1 (stereo unspecified) | 0.76
O=C1OC(Nc2cccc(Cl)c2)c2ccccc21 (stereo unspecified) | -0.82
CC1(C)CN=C(N(C(=O)Nc2ccccc2)c2ccc(Cl)cc2)S1 | 0.85
Cc1ccc2cc(-c3noc(C(C)C)n3)c(=O)[nH]c2c1 | -1.6
CN(C)c1ccc(C2N[C@@H](C(=O)O)C(C)(C)S2)cc1 (stereo partly specified) | 0.59
CCCc1nc(N)c(C#N)c(-c2ccc(Cl)cc2)c1CC | 1.55
CCc1ccc(-c2nc3ccccc3c(=O)o2)cc1 | 0.7
COc1cc(C2NC(=O)c3c(sc4c3CCCC4)N2)cc(OC)c1OC (stereo unspecified) | -0.42
O=S1(=O)/N=C(/O)c2ccccc2Sc2ccccc21 | 3.47*
Cc1ccc(C2C=C(c3ccc(Cl)cc3)Nc3nc(NS(C)(=O)=O)nn32)cc1 (stereo unspecified) | 2.49
Cc1ccc(C(=O)CSc2nc(C)cc(=O)[nH]2)cc1 | 4.61*
Oc1c(C(Nc2ccccc2Cl)c2cccnc2)ccc2cccnc12 (stereo unspecified) | 6.24*
SMILES | Dicer processing
NS(=O)(=O)c1ccc(CCNCc2cccs2)cc1 | 3.06*
CCOc1ccccc1C1Nc2ccccc2NC2=C1C(=O)CC(c1ccccc1)C2 (stereo unspecified) | 0.83
COc1ccc(Nc2c(Cl)cc(OC)cc2Cl)cc1 | 3.39
COc1ccc(Nc2nc(Cl)nc(Nc3ccc(OC)cc3)n2)cc1 | -0.67
CCOc1cccc2c1N(C(C)=O)C(C)(C)C(=S)C2=C1SC(C(=O)OC)=C(C(=O)OC)S1 | 0.96
COc1cc2c(cc1OC)-c1c(C#N)c(-c3ccc(Cl)cc3)c(C(=O)c3cccs3)n1CC2 | -0.34
CCCN1C(=O)C(O)(CC(=O)c2c(C)coc2C)c2ccccc21 (stereo unspecified) | 0.41
